HGIII-sPLA2 inh – Inhibits HGIII-sPLA2 liposome hydrolysis, primary screen. QFRET BODIPY PC-A2 liposome hydrolysis, fluorescence. actives 0.56% (n = 370,000). inhibition, % at 12.2 µM. AID 743126;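 active means inhibition above mean plus 3 SD of compounds lying within the high and low control bounds, cut at about 19% in these data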;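 further: 0% = median of test compound wells and 100% = no enzyme DMSO wells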
UBC9 SUMO inh – blocks human SUMOylation mediated by UBC9; P63279; HTRF SUMOylation assay, SAE1/SAE2 + UBC9, in vitro; inhibition, % at 35 µM; actives 0.36% (n = 290,000); in the data active means inhibition above about 50%, passing the limit was not always enough; inconclusive means no clear call, values can overlap the other calls
Target sequence (P63279 whole entry, looked up): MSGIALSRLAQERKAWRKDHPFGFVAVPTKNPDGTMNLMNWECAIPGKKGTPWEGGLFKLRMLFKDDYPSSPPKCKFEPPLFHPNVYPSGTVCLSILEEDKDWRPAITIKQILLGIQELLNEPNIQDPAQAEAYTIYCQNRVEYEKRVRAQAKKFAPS
UBC13 polyUb – inhibitors of human UBC13 polyubiquitin chain formation | TR-FRET | actives 0.47% (n = 330,000) | inhibition, % at 20 µM | P61088; in the data active means inhibition above about 45%, passing the limit was not always enough; inconclusive means no clear call, values can overlap the other calls
Target sequence (P61088 whole entry, looked up): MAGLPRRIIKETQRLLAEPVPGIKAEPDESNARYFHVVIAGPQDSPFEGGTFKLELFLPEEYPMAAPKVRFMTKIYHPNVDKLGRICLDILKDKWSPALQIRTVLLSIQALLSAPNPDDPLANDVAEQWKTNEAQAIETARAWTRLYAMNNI
GRIN3A LBD mod – modulates the human NR3A ligand-binding domain | NR3A LBD differential scanning fluorimetry, Tm shift; 0% = protein alone, 100% = glycine-bound protein | Tm shift relative to glycine control, % at 25 µM | actives 2.5% (n = 340,000);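 active means melting temperature shift of at least 10% of the positive control shift, at one fixed dose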
Casp3 UBC13 ctr – counter-screen for UBC13 inhibitors: human caspase-3 inhibition. shares compounds with UBC13 polyUb. Recombinant caspase-3, Caspase-Glo 3/7 luminescence, 60 min. inhibition, % at 20 µM. actives 4% (n = 1,400);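 active means mean inhibition across replicates above about 26%, limit read from the data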;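 further: plate controls were DMSO with caspase-3 for no effect and DMSO wells lacking enzyme for full effect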
Target sequence (P42574 whole entry, looked up): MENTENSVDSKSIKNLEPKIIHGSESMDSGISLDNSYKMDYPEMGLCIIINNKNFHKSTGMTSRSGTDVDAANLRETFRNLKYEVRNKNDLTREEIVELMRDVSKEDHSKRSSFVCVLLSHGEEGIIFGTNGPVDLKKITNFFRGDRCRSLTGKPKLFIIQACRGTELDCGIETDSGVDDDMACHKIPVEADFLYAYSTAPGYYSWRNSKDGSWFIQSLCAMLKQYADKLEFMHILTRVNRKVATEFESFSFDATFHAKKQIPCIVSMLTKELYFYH
UBC13 confirm – human UBC13 polyubiquitin inhibition, confirmed; shares compounds with UBC13 polyUb; UBC13 polyubiquitination, TR-FRET, biochemical; inhibition, % at 10 µM; actives 68% (n = 1,400); in the data active means inhibition above about 45%; inconclusive means no clear call, values can overlap the other calls
* = called active by the depositor; ? = inconclusive; . = no result shown. Most compounds without a hit are left out; they make up all but 3.3% or so of the library.

SMILES	HGIII-sPLA2 inh	UBC9 SUMO inh	UBC13 polyUb	GRIN3A LBD mod	Casp3 UBC13 ctr	UBC13 confirm
Cc1c(NC(=O)C2CCCN(S(=O)(=O)c3ccc(F)cc3)C2)c(=O)n(-c2ccccc2)n1C (stereo not given)	7.5	.	.	.	.	.
COc1cc(C(CC(=O)N2CCCC2)c2c(OC)cc(OC)c3c(-c4ccccc4)cc(=O)oc23)cc(OC)c1OC (stereo not given)	-1.9	13.3	-0.9	-3.2	.	.
O=C(CSc1nnc(COc2ccc(Cl)cc2)n1Cc1ccco1)Nc1cccc2ccccc12	-30.6	.	.	.	.	.
CCCCc1oc2ccccc2c1C(=O)c1cc(I)c(OCCN(CC)CC)c(I)c1	-9.3	2.2	68.2*	0.0	0.1	57.9*
CCOC(=O)[C@@]12CCCC=C1N(CCc1ccc(Cl)cc1)C(=O)[C@H]2CC(=O)NCc1ccc(OC)c(OC)c1	-13.0	.	.	.	.	.
O=C(CSc1nnc(-c2cccc(Cl)c2)n1Cc1ccco1)Nc1ccc2c(c1)OCO2	-19.2	.	.	.	.	.
CCc1ccc(-c2cc(C(=O)N/N=C/c3ccccn3)[nH]n2)cc1	2.4	14.1	49.9*	-1.6	1.8	53.9*
CCC[C@@H](CN1CCC[C@H]1CN1C(N)=NC[C@@H]1Cc1ccccc1)N1C[C@@H]([C@H](C)CC)N(CCCC2CCCC2)C1=N	.	.	90.9*	-8.6	2.1	84.6*
NC(=O)c1c(NC(=O)C(=O)NCCCN2CCOCC2)sc2c1CCCC2	4.2	15.3	52.5*	-5.3	-0.5	72.9*
CN(C)C(CNC(=O)c1coc2ccccc2c1=O)c1ccccc1 (stereo not given)	0.4	-15.9	56.4*	2.3	12.5	58.9*
Cn1c(=O)c2c(SCC(=O)N3CCN(c4ccccc4)CC3)nc(C3CC3)nc2n(C)c1=O	2.6	-1.9	63.1*	-5.5	-1.5	?
Nc1ccc2c(c1)C(=O)Cc1ccccc1S2	1.1	18.6	57.5*	-2.2	0.6	32.3
CCOC(=O)C1=C(COC(=O)c2cc(OC)c(OC)c(OC)c2)NC(=O)NC1C (stereo not given)	15.9	.	61.8*	1.5	1.3	83.5*
O=C(CCCn1c(=O)c2ccccc2n(Cc2cccc(F)c2)c1=O)NC1CCN(Cc2ccccc2)CC1	-22.8	-13.2	100.3*	.	3.9	111.7*
COC1=C(Nc2ccc(OC)cc2)C(=O)c2ccccc2C1=O	15.5	34.5	-187.9	9.9	.	.
O=C(NC(=S)NNC(=O)c1ccccc1[N+](=O)[O-])c1ccccc1	3.5	-2.5	3.7	3.3	.	.
CCc1ccc(OCC(=O)NNC(=O)c2cnccn2)c(Br)c1	1.1	-8.7	52.6*	5.7	3.6	41.2
COc1ccc(NC(=O)Nc2ccccc2C(=O)N2CCCC2)cc1OC	16.1	.	.	.	.	.
Fc1ccc(CSc2nnc(-c3ccncc3)o2)cc1	2.7	0.5	4.6	0.3	.	.
COc1ccc(-c2cc(C(=O)NN=Cc3cccn3C)[nH]n2)cc1	-2.3	.	.	.	.	.
O=C(C1CCCN1S(=O)(=O)c1ccc(Cl)s1)N1CCN(c2ccccc2)CC1 (stereo not given)	0.4	.	.	.	.	.
COc1ccc(/C=N/NC(=O)CSCc2ccc([N+](=O)[O-])cc2)cc1OC	12.8	8.7	79.0*	-1.0	1.3	71.1*
O=C(CCc1nc(-c2ccccc2F)no1)NCCc1cccc(F)c1	13.0	.	.	.	.	.
Cc1c(C(=O)Nc2ccc(F)cc2)oc2ccc(S(=O)(=O)N3CCCC3)cc12	-4.8	1.0	-4.4	-11.3	.	.
CCOC(=O)c1ccc(NC(=S)NCCc2ccccc2)cc1	-15.3	-31.2	0.2	5.7	.	.
SMILES	HGIII-sPLA2 inh	UBC9 SUMO inh	UBC13 polyUb	GRIN3A LBD mod	Casp3 UBC13 ctr	UBC13 confirm
N[C@@H](CO)c1cn([C@@H](Cc2cc3ccccc3[nH]2)C(=O)N2CCNCC2)nn1	6.5	11.9	101.0*	-0.5	-2.2	107.1*
CCCCCCCNC(=O)C1(CC2CC(c3cccc(Br)c3)=NO2)CCNCC1 (stereo not given)	-13.6	9.0	95.7*	-10.8	4.1	98.8*
COC(=O)[C@]12C[C@H](CC(=O)NCC3CCCCC3)C(=O)N(Cc3ccc(Cl)cc3Cl)C1=C[C@H](C1CCCC1)O[C@@H]2C	-3.0	.	.	.	.	.
O=C(Cn1cc(C(=O)c2cccs2)c2ccccc21)NC1CCCCC1	-2.1	15.9	61.2*	-11.5	-6.7	35.8
CCOC(=O)c1nn(-c2ccc(Cl)cc2)c2nc(Nc3ccccc3)cc(=O)n12	0.0	10.1	14.2	-3.3	.	.
O=C(Nc1cccnc1)c1ccc(N2CCCC2)c([N+](=O)[O-])c1	1.8	16.8	-22.9	1.3	.	.
CCN(CC)CCNc1ncnc2c1sc1nc(N3CCOCC3)c3c(c12)CCCC3	-19.7	8.1	69.4*	-5.1	-1.9	84.3*
CN1CCN(CCCN2c3ccccc3Sc3ccc(C(F)(F)F)cc32)CC1	3.8	5.8	90.4*	-4.1	0.7	97.9*
C#CCOCCOCCOCCNc1nc(N2CCN(C(=O)[C@H](CCCCN)n3cc([C@@H](N)C(C)CC)nn3)CC2)nc(N2CCN(C(=O)[C@H](Cc3cc4ccccc4[nH]3)n3cc([C@@H](N)C(C)CC)nn3)CC2)n1 (stereo not given in full)	.	.	110.7*	-1.5	-1.6	114.4*
C#CCNC(=O)C[C@H]1C[C@@]2(C(=O)OC)C(=C[C@H](C3CCCC3)O[C@@H]2C)N(Cc2ccco2)C1=O	2.6	.	.	.	.	.
O=C(NCC1COCCO1)C1CCN(S(=O)(=O)c2cccs2)CC1 (stereo not given)	-0.2	.	.	.	.	.
CCOc1cccc2sc(N(CCCN(C)C)C(=O)c3ccc(S(=O)(=O)N(C)Cc4ccccc4)cc3)nc12	-18.0	13.6	76.1*	-5.3	1.5	110.6*
CCCCNC(=O)C[C@H]1C[C@@]2(C(=O)OC)C(=C[C@H](C(C)C)O[C@@H]2C2CC2)N(Cc2ccc3c(c2)OCO3)C1=O	-2.5	.	.	.	.	.
Cc1cccc(N(C(=O)c2snc(C(N)=O)c2N)C(C(=O)NCC2CCCO2)c2cccs2)c1 (stereo not given)	-5.5	6.7	62.1*	-0.8	1.2	71.1*
Cc1ccc(Cn2cc(COC(=O)NCC(C)C)nn2)cc1	7.3	.	.	.	.	.
Cc1cccc(NC(=O)C2CCN(c3ncccn3)CC2)c1C	2.2	.	.	.	.	.
Cc1ccc(/C=N/N2CCN(Cc3ccccc3)CC2)cc1	2.9	-3.2	1.9	0.5	.	.
CCOC(=O)N1CCN(C(=O)C[C@H]2C(=O)N(CCCOC)C3=CCCCC[C@]32C(=O)OC)CC1	3.1	.	.	.	.	.
CCCCN1C(=N)N([C@@H](CCC)CN2CCC[C@H]2CN2C(N)=NC[C@@H]2Cc2ccccc2)C[C@H]1Cc1ccccc1	-1.6	.	54.5*	1.3	-3.7	35.6

Screens: PubChem, several laboratories
